Compound activity from PubChem BioAssay.
Most compounds without a hit are left out; they make up all but 3.6% or so of the library.
GALK inhibitor: qHTS Assay for Inhibitors of Human Galactokinase (GALK): NCGC Sytravon Library Screen; P51570; Potency, µM (series often up to 57.5 µM), most hits filed as inhibitors; recombinant GALK, Kinase-Glo ATP luminescence, 1 h; 44,000 tested, under 10 active
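Luminescent ATP-depletion readout (Kinase-Glo Plus, 10 min) after 1 h RT reaction of 5 nM GALK, 35 uM ATP, 100 uM galactose, pH 8.0 HEPES buffer. Decreased kinase activity scored as inhibition.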
B2AR arrestin ag: qHTS assay of beta-arrestin-biased ligands of beta2-adrenergic receptor: NCGC Sytravon Library Screen. AID 1347077, 2019. HTLA Tango cells, beta-arrestin recruitment, luciferase luminescence, 18 h. 44,000 tested, under 10 active. Potency, µM (doses to about 46.1 µM), most hits filed as activators. Beta-2 adrenergic receptor (Homo sapiens), P07550
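Tango cells expressing recombinant beta2-AR and beta-arrestin were treated with compounds (up to 46 microM titration) in DMEM with 1% FBS for 18 hr at 37 degrees C. Beta-arrestin recruitment drove tTA-dependent luciferase, read by luminescence; curves were fitted and classed.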
GALC G270D act: A Novel Cell-Based Assay to Identify Small Molecules for B -Galactocerebrosidase; 145M-Twi-hGALC-G270D cells (Twitcher mouse brain line with human GALC G270D), HMU-beta-Gal fluorescence, 48 h; P54803; actives 0.1% (n = 45,000); Potency, µM (top dose mostly 57.5 µM), actives largely listed as activators; further: nearly all actives have a fitted effect of over 65% in size
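Mutant human GALC (G270D), stably expressed in a Twitcher mouse brain cell line lacking endogenous GALC, is measured in live-treated cells via 6-hexadecanoylamino-4-methylumbelliferyl-β-galactoside hydrolysis (0.1 mM final, pH 5.2) with fluorescent detection.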
DRV1 agonist: qHTS for Agonists of Human Resolvin D1 Receptor DRV1 | CHO-K1 GPR32 beta-arrestin PathHunter luminescence, 90 min; zero percent set by DMSO-only wells | activation, % at 76.9 µM | actives 2.5% (n = 48,000);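 active means activation of at least 60% and not above a set upper limit, about 1 call in 100 departs from these limits; inconclusive means activation of 40% to 60%, or above that upper limit; inactive means activation under 40%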
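Cells are plated overnight, treated with compounds in DMSO for 90 minutes at 37 °C, and developed with PathHunter detection reagent for 1 hour before luminescence is read; signal reflects beta-arrestin binding to GPR32 in engineered CHO-K1 cells.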
NTMT1 inhibitor: Primary qHTS for Inhibitors of N-terminal methyltransferase 1 (NTMT1): MTaseGlo Assay | N-terminal Xaa-Pro-Lys N-methyltransferase 1 (Homo sapiens), Q9BV86 | NTMT1 MTase-Glo SAH luminescence, purified enzyme | Potency, µM (titrated, usually from 114 µM), most hits filed as inhibitors | actives 2.5% (n = 59,000) | AID 1645870, 2021; further: nearly all actives have a fitted effect of over 65% in size
Sfp qHTS opt: qHTS Assay for Inhibitos of Bacillus subtilis Sfp phosphopantetheinyl transferase (PPTase): Chemistry Optimization Followup | Potency, µM (doses to about 114 µM), actives largely listed as inhibitors | purified Sfp PPTase enzyme activity, qHTS | shares compounds with NTMT1 inhibitor | actives 78% (n = 230)
Bsub HM489 growth: qHTS for Inhibitos of Bacillus subtilis Sfp phosphopantetheinyl transferase (PPTase): Chemistry Optimization Followup in B. Subtilis HM489; B. subtilis HM489 (acpS-) growth, BacTiter-Glo, 5 h; shares compounds with NTMT1 inhibitor; actives 50% (n = 220); Potency, µM (highest dose often 114 µM), most hits filed as inhibitors
Sfp gel opt: Gel-Based Assay for Inhibitos of Bacillus subtilis Sfp phosphopantetheinyl transferase (PPTase): Chemistry Optimization Followup; Potency, µM (top dose mostly 250 µM), most hits filed as inhibitors; AID 540355, 2011; actives 54% (n = 220); shares compounds with NTMT1 inhibitor; purified Sfp PPTase, gel-based product detection
Sfp gel: qHTS Assay for Inhibitors of Bacillus subtilis Sfp phosphopantetheinyl transferase (PPTase): Gel Based Assay; actives 90% (n = 45); Potency, µM (series often up to 250 µM), usual class: inhibitors; AID 602362, 2012; shares compounds with NTMT1 inhibitor; purified Sfp PPTase, gel-based product detection
Sfp inh SAR2: qHTS Assay for Inhibitors of Bacillus subtilis Sfp phosphopantetheinyl transferase (PPTase): SAR Round 2; shares compounds with NTMT1 inhibitor; purified Sfp enzyme, PPTase activity, qHTS; Potency, µM (highest dose often 57.1 µM), actives largely listed as inhibitors; actives 87% (n = 230)
hGST A1-1 inh: qHTS Assay for Inhibitors of Bacillus subtilis Sfp phosphopantetheinyl transferase (PPTase): SAR in hGST A1-1 | shares compounds with NTMT1 inhibitor | hGST A1-1 enzyme activity counter-screen, qHTS | Potency, µM (highest dose often 114 µM), usual class: inhibitors | 55 tested, under 10 active | AID 602391, 2012
HSD17B4 counter: Extended Characterization of HPGD Inhibitors: Counterscreen Against HSD17b4 | shares compounds with NTMT1 inhibitor | purified HSD17B4, estradiol/NAD+, NADH fluorescence | Potency, µM (titrated, usually from 57.1 µM), most hits filed as inhibitors | actives 10% (n = 230)
Target sequence (P51659 whole entry, looked up): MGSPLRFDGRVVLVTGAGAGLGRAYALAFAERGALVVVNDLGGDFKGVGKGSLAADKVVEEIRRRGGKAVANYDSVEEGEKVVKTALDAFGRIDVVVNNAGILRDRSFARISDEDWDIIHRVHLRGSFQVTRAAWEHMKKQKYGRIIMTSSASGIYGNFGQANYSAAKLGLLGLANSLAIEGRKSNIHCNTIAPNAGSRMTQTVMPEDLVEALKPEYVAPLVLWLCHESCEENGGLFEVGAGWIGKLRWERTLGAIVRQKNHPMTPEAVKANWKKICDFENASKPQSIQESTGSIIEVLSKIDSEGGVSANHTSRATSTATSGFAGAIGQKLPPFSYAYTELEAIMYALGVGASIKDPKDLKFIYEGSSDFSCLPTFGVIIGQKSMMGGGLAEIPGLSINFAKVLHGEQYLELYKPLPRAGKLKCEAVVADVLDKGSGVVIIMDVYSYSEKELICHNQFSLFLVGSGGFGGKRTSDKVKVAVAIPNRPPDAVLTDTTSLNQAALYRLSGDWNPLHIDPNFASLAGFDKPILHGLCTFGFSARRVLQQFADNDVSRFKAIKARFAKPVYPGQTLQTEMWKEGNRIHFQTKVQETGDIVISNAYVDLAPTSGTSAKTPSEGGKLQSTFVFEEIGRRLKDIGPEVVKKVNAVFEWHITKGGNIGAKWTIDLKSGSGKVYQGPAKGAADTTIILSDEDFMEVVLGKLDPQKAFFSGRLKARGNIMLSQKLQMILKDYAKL
ALDH1A1 counter: Extended Characterization of HPGD Inhibitors: Counterscreen Against ALDH1A1; Potency, µM (doses to about 57.1 µM), actives largely listed as inhibitors; recombinant ALDH1A1, NADH fluorescence, propionaldehyde/NAD+; shares compounds with NTMT1 inhibitor; actives 93% (n = 230)
Of the large screens only hits and unclear results are named; the others gave an inactive call (follow-up assays come after a bar, where shown). Unless noted, the call rests on the fitted dose curve; in most records, active means well fitted curve in the direction sought with a large enough effect; inconclusive means small, poorly fitted or top-dose-only effect, or another doubt; inactive means no such curve, though single readings can be large; an effect the other way counts as inactive or inconclusive.

Cc1cc(C)nc(NC(=S)N2CC3CN(c4ccc(Cl)cc4C(F)(F)F)CC3C2)c1 (stereo not given)	NTMT1 inhibitor inconclusive (no result: GALK inhibitor, B2AR arrestin ag, GALC G270D act, DRV1 agonist) | Sfp qHTS opt 0.26µM | Sfp inh SAR2 0.73µM | hGST A1-1 inh inconclusive | HSD17B4 counter inactive | ALDH1A1 counter 8.6µM
CC(C)n1ncnc1-c1cn2c(n1)-c1ccc(O[C@@H](C)C(N)=O)cc1OCC2	none (no result: GALK inhibitor, B2AR arrestin ag, GALC G270D act, DRV1 agonist)
Cc1ccc(-c2nc3ccccc3[nH]2)cc1NC(=O)c1ccc(-c2cccc(Cl)c2)o1	none (no result: GALK inhibitor, B2AR arrestin ag, GALC G270D act, DRV1 agonist)
Cc1cc(C)nc(NC(=S)N2CCN(c3ccc(F)c(F)c3F)CC2)c1	NTMT1 inhibitor inconclusive (no result: GALK inhibitor, B2AR arrestin ag, GALC G270D act, DRV1 agonist) | Sfp qHTS opt 2.1µM | Bsub HM489 growth 21µM | Sfp gel opt 7.9µM | Sfp gel 2.4µM | Sfp inh SAR2 1µM | hGST A1-1 inh inactive | HSD17B4 counter inactive | ALDH1A1 counter 9.6µM
Cc1cc(C)nc(NC(=S)N2CCN(c3ccncc3)CC2)c1	NTMT1 inhibitor inconclusive (no result: GALK inhibitor, B2AR arrestin ag, GALC G270D act, DRV1 agonist) | Sfp qHTS opt inconclusive | Bsub HM489 growth inactive | Sfp gel opt inactive | Sfp inh SAR2 3.2µM | HSD17B4 counter inactive | ALDH1A1 counter 30µM
COc1cc(-c2nc3cnccn3c2Nc2ccc(C(C)C)cc2)ccc1O	none
Cc1noc(C)c1-c1ccc2ncnc(NCc3ccc(F)cc3)c2c1	none (no result: GALK inhibitor, B2AR arrestin ag, GALC G270D act, DRV1 agonist)
Cc1cc(C)nc(NC(=S)N2CCN(c3ccc(C(=O)O)cc3)CC2)c1	NTMT1 inhibitor inconclusive (no result: GALK inhibitor, B2AR arrestin ag, GALC G270D act, DRV1 agonist) | Sfp qHTS opt 9.4µM | Bsub HM489 growth inactive | Sfp gel opt inactive | Sfp inh SAR2 3.2µM | HSD17B4 counter inconclusive | ALDH1A1 counter 22µM
Cc1cc(C)nc(NC(=S)N2CCN(c3cccc(S(C)(=O)=O)c3)CC2)c1	NTMT1 inhibitor inconclusive (no result: GALK inhibitor, B2AR arrestin ag, GALC G270D act, DRV1 agonist) | Sfp qHTS opt 4.7µM | Bsub HM489 growth inactive | Sfp gel opt 16µM | Sfp inh SAR2 2.9µM | HSD17B4 counter inactive | ALDH1A1 counter 15µM
Cc1ccc(-n2ncc3c(NC4CCCCC4)ncnc32)cc1	none
